Results taken from PubChem BioAssay (NCATS).
“And” between values parts separate entries of the source, which are not always exact repeats. Identical values can stand only once. Results filed as inconclusive are left out. The source made the active and inactive calls. Unless noted, calls follow the shape of the dose curve; as a rule, active = well fitted curve in the direction sought with a large enough effect; inconclusive = small, poorly fitted or top-dose-only effect, or another doubt; inactive = no such curve, though single readings can be large; an effect the other way counts as inactive or inconclusive.

Tests used:
[1] = S16 Schwann cell viability assay (CellTiter-Glo assay) (AID 624031);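 also: cellular ATP luminescence as a viability measure; series mostly up to about 58 µM; plate controls were DMSO-treated cells for no effect and cell-free wells for full effect; nearly all actives have a fitted effect of over 70% in size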
In short: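 Native S16 rat Schwann cells in DMEM/10% FBS without phenol red were incubated overnight, then exposed to compounds for 24 h at 37 °C/5% CO2. Viability was read as ATP luminescence (CellTiter-Glo), normalized to no-cell wells and DMSO (0%).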

[2] = S16 Schwann cell PMP22 intronic element firefly luciferase assay (AID 624032);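 also: series mostly up to about 58 µM; plate controls were DMSO for no effect and PTC124 positive control mean for full effect; nearly all actives have a fitted effect of over 30% in size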
In short: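 Luciferase reporter of PMP22 intronic-element expression in stably transfected S16 rat Schwann cells, read by ONE-Glo luminescence after 24 h compound exposure at 37 C. Activity scaled between DMSO (0%) and positive-control PTC124; concentration-effect curves quality-classified.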

[3] = qHTS assay for small molecule agonists of the antioxidant response element (ARE) signaling pathway (AID 651741; active = well fitted activation curve with a large enough effect in the signal ratio; the % refers to the signal ratio; also: % of control where 0% means no effect)
In short: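 Seeding 2,000 ARE-bla HepG2 cells per well preceded a 5 h incubation at 37 C/5% CO2 and a 16 h compound exposure at 37 C. Beta-lactamase reporter activity was then quantified by fluorescence after 2 h with LiveBLAzer B/G FRET substrate.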

[4] = qHTS assay for small molecule activators of the nuclear factor-kappa B (NF-kB) signaling pathway (AID 651749; active = well fitted activation curve with a large enough effect in the signal ratio; the % refers to the signal ratio; also: series mostly up to about 77 µM; % of control where 0% means no effect); details: NF-kB-bla ME-180 cells, beta-lactamase FRET ratio, 16 h; hits give high values
In short: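 Stably transfected ME-180 line; NF-kB response element upstream of beta-lactamase. Treatment: compound or DMSO, 16 hr. Detection: fluorescent FRET substrate.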

[5] = S16 Schwann cell PMP22 intronic element beta-lactamase assay (AID 624044; calls by dose curve;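 also: 0% = DMSO and -100% = potassium clavulanate positive control; nearly all actives have a fitted effect of over 15% in size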)
In short: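 Rat S16 Schwann cells with beta-Lac driven by a PMP22 intronic element, compound-treated 24 h at 37 °C. LiveBLAzer FRET B/G read: 460 nm normalized to potassium clavulanate vs DMSO; 535 nm FRET as viability; concentration-effect curves classified.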

[6] = qHTS of Trypanosoma Brucei Inhibitors: LOPAC Validation (AID 624147); also: potency is read from the fitted curve at half-maximal effect
In short: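 TbPYK + substrate in 50 mM TEA pH 7.2, 100 mM KCl, 10 mM MgCl2, 0.05% BSA, 0.01% Tween-20; cpd pinned; ADP 130 uM final; 45 min RT; Kinase-Glo Plus 10 min; luminescence endpoint.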

[7] = qHTS of Nrf2 Activators: LOPAC Validation (AID 624149); also: 0% is about no effect
In short: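 AREc32 cells carrying an ARE-driven firefly luciferase were grown overnight in OPTI-MEM with 5% FBS, then exposed to compounds for 24 hr at 37 deg C. Luciferase signal was read after 30 min with Steady-Glo at RT.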

[8] = target: Glucagon-like peptide 1 receptor (Homo sapiens) (UniProt P43220); experiment: qHTS of GLP-1 Receptor Agonists: LOPAC Validation (AID 624148);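 also: luminescence from a luciferase reporter switched on by cAMP; 0% is about no effect; higher luminescence signal means agonism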
In short: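 Agonism scored as increased luciferase luminescence driven by cAMP in HEK293 clones carrying GLP-1R. Cells settled 12 hours, received compound for 4-6 hr at 37 deg C, 5% CO2, and were read after 12 min detection reagent at RT.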

[9] = HTS Assay for Allosteric Antagonists of the Human D2 Dopamine Receptor: Hit Validation in HTRF (AID 624455);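 also: stable D1 dopamine receptor cell line scored for blocking the D1 response; % is scaled to controls: 0 for no effect and ±100 for the full control effect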
In short: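 Hits were examined in an HTRF assay using cells stably expressing the D1 dopamine receptor, scoring inhibition of the D1-mediated response. The preceding primary screen tracked calcium flux after an EC80 dopamine addition in force-coupled, inducible Hek293 Trex D2 cells.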

[10] = qHTS assay for small molecule activators of the p53 signaling pathway (AID 651743; active = well fitted activation curve with a large enough effect in the signal ratio, not every such curve was filed as active; the % refers to the signal ratio; also: series mostly up to about 92 µM; % of control where 0% means no effect); details: HCT-116 p53RE-bla, beta-lactamase FRET ratio, 16 h; activation: hits give high values
In short: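 Screen for p53 pathway agonists uses stably transfected p53RE-bla HCT-116 cells, 4,000 per well, treated 16 h at 37 C with compounds in DMSO.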

[11] = qHTS assay for small molecule disruptors of the mitochondrial membrane potential - 1 hr assay (AID 651754; calls by dose curve; also: nearly all actives have a fitted effect of over 35% in size; also: potency is read from the fitted curve at half-maximal effect)
In short: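 HepG2 cells, attached overnight at 37C, were exposed to compound or DMSO vehicle for 1 hr at 37C, 5% CO2, then stained with Mito-MPS dye for 30 min. Red aggregate versus green monomer fluorescence reports membrane potential.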

[12] = target: Glutaminase kidney isoform, mitochondrial (Homo sapiens) (UniProt O94925); experiment: qHTS for Inhibitors of Glutaminase (GLS): LOPAC Validation (AID 624146);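 also: glutamate product detected by oxidase and peroxidase coupled Amplex red fluorescence gain; series mostly up to about 46 µM; % is scaled to controls: 0 for no effect and ±100 for the full control effect; nearly all actives have a fitted effect of over 60% in size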
In short: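 Read-out is an Amplex red fluorescence increase coupled through glutamate oxidase and HRP, measured before and after 30 min room-temperature incubation. hKGA is in 45 mM KH2PO4 (pH 8.2) with 0.02% Tween-20; glutamine added as 1mM solution.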

[13] = qHTS assay for small molecule disruptors of the mitochondrial membrane potential - 5 hr assay (AID 651755; calls by dose curve; also: % is scaled to controls: 0 for no effect and ±100 for the full control effect; nearly all actives have a fitted effect of over 40% in size)
In short: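 HepG2, 2,000 cells/well, overnight attach; cpd or DMSO 5 hr, 37C/5% CO2; Mito-MPS 30 min 37C; fluor 490/535 + 540/590 nm.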

Chain of Glucagon-like peptide 1 receptor (Homo sapiens) (P43220 whole entry, looked up): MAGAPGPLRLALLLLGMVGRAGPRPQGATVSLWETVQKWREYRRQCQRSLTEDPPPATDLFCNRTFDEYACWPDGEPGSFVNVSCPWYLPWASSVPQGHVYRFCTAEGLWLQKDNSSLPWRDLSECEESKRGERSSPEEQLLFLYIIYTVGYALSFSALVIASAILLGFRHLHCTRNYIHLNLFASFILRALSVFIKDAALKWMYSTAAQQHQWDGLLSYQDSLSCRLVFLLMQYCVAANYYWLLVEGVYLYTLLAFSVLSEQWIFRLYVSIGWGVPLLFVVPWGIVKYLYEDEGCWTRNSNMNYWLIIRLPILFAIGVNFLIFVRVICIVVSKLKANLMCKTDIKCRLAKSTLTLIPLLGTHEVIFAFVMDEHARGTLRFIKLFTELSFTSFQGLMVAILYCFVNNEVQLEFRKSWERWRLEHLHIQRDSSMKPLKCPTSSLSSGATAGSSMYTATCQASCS
Chain of Glutaminase kidney isoform, mitochondrial (Homo sapiens) (O94925 whole entry, looked up, canonical isoform): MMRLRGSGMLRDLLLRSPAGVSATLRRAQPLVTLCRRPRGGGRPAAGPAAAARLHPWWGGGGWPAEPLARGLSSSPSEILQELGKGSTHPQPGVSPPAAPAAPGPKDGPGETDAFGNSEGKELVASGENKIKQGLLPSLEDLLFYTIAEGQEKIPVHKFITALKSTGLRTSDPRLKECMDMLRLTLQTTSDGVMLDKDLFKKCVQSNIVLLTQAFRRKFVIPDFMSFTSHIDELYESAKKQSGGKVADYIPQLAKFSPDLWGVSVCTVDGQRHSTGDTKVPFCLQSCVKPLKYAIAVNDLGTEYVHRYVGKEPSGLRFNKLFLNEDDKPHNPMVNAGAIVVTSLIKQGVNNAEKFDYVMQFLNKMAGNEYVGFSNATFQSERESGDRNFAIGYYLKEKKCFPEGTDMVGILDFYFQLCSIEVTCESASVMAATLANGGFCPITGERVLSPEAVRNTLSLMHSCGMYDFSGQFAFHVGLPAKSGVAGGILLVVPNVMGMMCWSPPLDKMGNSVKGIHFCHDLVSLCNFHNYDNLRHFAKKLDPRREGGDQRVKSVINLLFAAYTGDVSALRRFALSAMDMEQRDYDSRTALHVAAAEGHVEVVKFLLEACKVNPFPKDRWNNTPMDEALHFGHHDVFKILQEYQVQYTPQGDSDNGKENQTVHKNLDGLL

O=C(O)[C@H](O)[C@@H](O)[C@H](O)[C@H](O)CO
inactive: Potency [1] | Potency [2] | Potency [3] | activation [4] -5.45%

COc1ccc(/C=C/C(=O)Nc2ccccc2C(=O)O)cc1OC
inactive: Potency [1] | Potency [2] | Potency [5] | Potency [6] | outcome [7]

C=CC(N)CCC(=O)O (centres undefined)
inactive: Potency [1] | Potency [2] | Potency [5] | Potency [6] | outcome [8] | outcome [7] | Potency [9]

O=C1CN(/N=C/c2ccc([N+](=O)[O-])o2)C(=O)N1
active: Potency [11] 37.6 µM
inactive: Potency [1] | activation [10] 5.55%

CN1[C@@H](CC(=O)c2ccccc2)CCC[C@H]1C[C@H](O)c1ccccc1
inactive: Potency [1] | Potency [2] | Potency [5] | Potency [12] | Potency [6] | outcome [7] | Potency [9]

O=C(OCc1ccccc1)c1ccccc1
inactive: Potency [2] | activation [4] 0.212%

COc1cc(CNC(=O)CCCC/C=C/C(C)C)ccc1O
inactive: Potency [1] | Potency [5] | activation [10] -1.8% and -5.67% | activation [4] 0.091% and 0.703% | Potency [11] | Potency [13]

NCC1OC(O[C@H]2[C@H](O)[C@@H](OC3C(O)C(N)CC(N)C3OC3OC(CO)C(O)C(O)C3N)O[C@@H]2CO)C(N)C(O)C1O (some centres undefined)
inactive: Potency [12] | Potency [6] | outcome [8] | outcome [7] | Potency [9]

O=C(CCCCCN1CCN(c2ccccc2-c2ccccc2)CC1)NC1CCCc2ccccc21 (centres undefined)
inactive: Potency [12] | Potency [6] | outcome [8] | outcome [7] | Potency [9]

Cc1ccc(O)c(N=Nc2ccccc2)n1
active: Potency [6] 19 µM
inactive: Potency [12] | outcome [8] | outcome [7] | Potency [9]
